# The campaign covered roughly 5,500 compounds. About 2,000 (36%) were called active. About 18% were inconclusive and are not listed. The list shows a part of the results. A number with no mark means an inactive call. No stated cut-off is given here; in the data, active means normalized growth mostly below about 0.91 (no sharp cut-off); inconclusive means no clear call, values can overlap the other calls; inactive means mostly above about 0.92.
# Assay: chemical genetic growth profiling, strain panel (AID 1159580);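 further: tested at 20 µM; growth read once vehicle control cultures reached saturation at 30 °C; 1 = growth at the plate median or of vehicle wells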
# Settings: S. cerevisiae deletion strains, growth OD
# [1] = locus YAR019C, strain CDC15, stronger effect = lower value
# [2] = locus YBL105C, strain PKC1, stronger effect = lower value
# [3] = locus YBR135W, strain CKS1, stronger effect = lower value
# [4] = locus YBR136W, strain MEC1, stronger effect = lower value
# [5] = locus YBR160W, strain CDC28, stronger effect = lower value
# [6] = locus YDL017W, strain CDC7, stronger effect = lower value
# [7] = locus YDL028C, strain MPS1, stronger effect = lower value
# [8] = locus YDL101C, strain DUN1, stronger effect = lower value
# [9] = locus YDL108W, strain KIN28, stronger effect = lower value
# [10] = locus YDL132W, strain cdc53, stronger effect = lower value
# [11] = locus YDL214C, strain PRR2, stronger effect = lower value
# [12] = locus YDR052C, strain DBF4, stronger effect = lower value
# [13] = locus YDR054C, strain cdc34, stronger effect = lower value
# [14] = locus YDR226W, strain ADK1, stronger effect = lower value
# [15] = locus YDR477W, strain SNF1, stronger effect = lower value
# [16] = locus YER123W, strain YCK3, stronger effect = lower value
# [17] = locus YER133W, strain GLC7, stronger effect = lower value
# [18] = locus YFL009W, strain cdc4, stronger effect = lower value
# [19] = locus YFL029C, strain CAK1, stronger effect = lower value
# [20] = locus YFR003C, strain YPI1, stronger effect = lower value
# [21] = locus YFR019W, strain FAB1, stronger effect = lower value
# [22] = locus YFR028C, strain CDC14, stronger effect = lower value
# [23] = locus YGR040W, strain KSS1, stronger effect = lower value
# [24] = locus YGR052W, strain FMP48, stronger effect = lower value
# [25] = locus YGR092W, strain DBF2, stronger effect = lower value
# [26] = locus YHR030C, strain SLT2, stronger effect = lower value
# [27] = locus YHR079C, strain IRE1, stronger effect = lower value
# [28] = locus YHR082C, strain KSP1, stronger effect = lower value
# [29] = locus YHR205W, strain SCH9, stronger effect = lower value
# [30] = locus YIL147C, strain SLN1, stronger effect = lower value
# [31] = locus YJL095W, strain BCK1, stronger effect = lower value
# [32] = locus YJL128C, strain PBS2, stronger effect = lower value
# [33] = locus YJL157C, strain FAR1, stronger effect = lower value
# [34] = locus YJR016C, strain ILV3, stronger effect = lower value
# [35] = locus YJR066W, strain TOR1 (second series), stronger effect = lower value
# [36] = locus YJR066W, strain TOR1, stronger effect = lower value
# [37] = locus YKL048C, strain ELM1, stronger effect = lower value
# [38] = locus YKL067W, strain YNK1, stronger effect = lower value
# [39] = locus YKL101W, strain HSL1, stronger effect = lower value
# [40] = locus YKL193C, strain SDS22, stronger effect = lower value
# [41] = locus YKL203C, strain TOR2, stronger effect = lower value
# [42] = locus YLR113W, strain HOG1, stronger effect = lower value
# [43] = locus YLR133W, strain CKI1, stronger effect = lower value
# [44] = locus YLR403W, strain SFP1, stronger effect = lower value
# [45] = locus YML070W, strain DAK1, stronger effect = lower value
# [46] = locus YMR001C, strain CDC5, stronger effect = lower value
# [47] = locus YMR205C, strain PFK2 (second series), stronger effect = lower value
# [48] = locus YMR277W, strain FCP1, stronger effect = lower value
# [49] = locus YNL006W, strain LST8, stronger effect = lower value
# [50] = locus YNL020C, strain ARK1, stronger effect = lower value
# [51] = locus YNL161W, strain CBK1, stronger effect = lower value
# [52] = locus YNL183C, strain NPR1, stronger effect = lower value
# [53] = locus YNL207W, strain RIO2, stronger effect = lower value
# [54] = locus YNL222W, strain SSU72, stronger effect = lower value
# [55] = locus YNL307C, strain MCK1 (second series), stronger effect = lower value
# [56] = locus YOL078W, strain AVO1, stronger effect = lower value
# [57] = locus YOL136C, strain PFK27, stronger effect = lower value
# [58] = locus YOR061W, strain CKA2, stronger effect = lower value
# [59] = locus YOR119C, strain RIO1, stronger effect = lower value
# [60] = locus YOR231W, strain MKK1, stronger effect = lower value
# [61] = locus YOR329C, strain SCD5, stronger effect = lower value
# [62] = locus YPL031C, strain PHO85, stronger effect = lower value
# [63] = locus YPL153C, strain RAD53, stronger effect = lower value
# [64] = locus YPL204W, strain HRR25, stronger effect = lower value
# [65] = locus YPL209C, strain IPL1, stronger effect = lower value
# [66] = locus YPL256C, strain CLN2, stronger effect = lower value
# [67] = locus YPR025C, strain CCL1, stronger effect = lower value
# [68] = locus YPR106W, strain ISR1, stronger effect = lower value
# [69] = locus YPR111W, strain DBF20, stronger effect = lower value
# [70] = strain NNK1, stronger effect = lower value
# [71] = strain TSCII, stronger effect = lower value
structure (smiles),measurement,setting,value
CCOC(=O)C(O)(c1ccc(NC(=O)Nc2ccc(Cl)cc2)cc1)C(F)(F)F (stereo not given),normalized growth,[1],0.993
same,normalized growth,[2],0.985
same,normalized growth,[3],0.997
same,normalized growth,[4],0.985
same,normalized growth,[5],0.99
same,normalized growth,[6],0.989
same,normalized growth,[7],0.987
same,normalized growth,[8],0.982
same,normalized growth,[9],0.986
same,normalized growth,[10],0.993
same,normalized growth,[11],1.03
same,normalized growth,[12],0.984
same,normalized growth,[13],0.986
same,normalized growth,[14],0.993
same,normalized growth,[15],1.01
same,normalized growth,[16],1.01
same,normalized growth,[17],1
same,normalized growth,[18],0.997
same,normalized growth,[19],0.99
same,normalized growth,[20],0.988
same,normalized growth,[21],0.988
same,normalized growth,[22],0.992
same,normalized growth,[23],0.999
same,normalized growth,[24],0.991
same,normalized growth,[25],0.924
same,normalized growth,[26],1.06
same,normalized growth,[27],1.04
same,normalized growth,[28],1.05
same,normalized growth,[29],0.935
same,normalized growth,[30],0.981
same,normalized growth,[31],0.915
same,normalized growth,[32],0.956
same,normalized growth,[33],1
same,normalized growth,[34],0.994
same,normalized growth,[35],0.977
same,normalized growth,[36],1.03
same,normalized growth,[37],1.01
same,normalized growth,[38],0.994
same,normalized growth,[39],0.975
same,normalized growth,[40],0.987
same,normalized growth,[41],1.04
same,normalized growth,[42],0.963
same,normalized growth,[43],1.01
same,normalized growth,[44],0.973
same,normalized growth,[45],0.992
same,normalized growth,[46],0.983
same,normalized growth,[47],0.991
same,normalized growth,[48],0.999
same,normalized growth,[49],1.01
same,normalized growth,[50],1
same,normalized growth,[51],0.998
same,normalized growth,[52],1.01
same,normalized growth,[53],0.983
same,normalized growth,[54],0.979
same,normalized growth,[55],0.924
same,normalized growth,[56],0.982
same,normalized growth,[57],0.992
same,normalized growth,[58],1
same,normalized growth,[59],1.08
same,normalized growth,[60],0.986
same,normalized growth,[61],0.992
same,normalized growth,[62],0.987
same,normalized growth,[63],1.03
same,normalized growth,[64],1
same,normalized growth,[65],0.996
same,normalized growth,[66],1.11
same,normalized growth,[67],0.99
same,normalized growth,[68],0.992
same,normalized growth,[69],0.986
same,normalized growth,[70],0.998
same,normalized growth,[71],0.993
CCOC(=O)C(NC(C)=O)(Nc1ccc(F)c(Cl)c1)C(F)(F)F (stereo not given),normalized growth,[1],0.992
same,normalized growth,[2],0.995
same,normalized growth,[3],0.983
same,normalized growth,[4],0.997
same,normalized growth,[5],0.991
same,normalized growth,[6],0.992
same,normalized growth,[7],0.995
same,normalized growth,[8],0.982
same,normalized growth,[9],0.997
same,normalized growth,[10],0.991
same,normalized growth,[11],1.01
same,normalized growth,[12],0.99
same,normalized growth,[13],0.997
same,normalized growth,[14],0.985
same,normalized growth,[15],1
same,normalized growth,[16],0.933
same,normalized growth,[17],0.994
same,normalized growth,[18],0.991
same,normalized growth,[19],0.994
same,normalized growth,[20],0.992
same,normalized growth,[21],0.973
same,normalized growth,[22],0.979
same,normalized growth,[23],0.988
same,normalized growth,[24],1.14
same,normalized growth,[25],0.97
same,normalized growth,[26],1.19 [resistant] (active)
same,normalized growth,[27],1.15
same,normalized growth,[28],1.14
same,normalized growth,[29],1.01
same,normalized growth,[30],0.99
same,normalized growth,[31],1.14
same,normalized growth,[32],0.963
same,normalized growth,[33],1.01
same,normalized growth,[34],0.998
same,normalized growth,[35],0.997
same,normalized growth,[36],1.18
same,normalized growth,[37],0.998
same,normalized growth,[38],1
same,normalized growth,[39],1.01
same,normalized growth,[40],0.979
same,normalized growth,[41],1.07
same,normalized growth,[42],1.11
same,normalized growth,[43],1.01
same,normalized growth,[44],1.01
same,normalized growth,[45],0.997
same,normalized growth,[46],0.984
same,normalized growth,[47],0.992
same,normalized growth,[48],0.988
same,normalized growth,[49],0.988
same,normalized growth,[50],1.01
same,normalized growth,[51],0.986
same,normalized growth,[52],1.16
same,normalized growth,[53],1
same,normalized growth,[54],0.989
same,normalized growth,[55],1.01
same,normalized growth,[56],0.981
same,normalized growth,[57],0.999
same,normalized growth,[58],1
same,normalized growth,[59],1
same,normalized growth,[60],1.11
same,normalized growth,[61],0.991
same,normalized growth,[62],1
same,normalized growth,[63],0.993
same,normalized growth,[64],0.996
same,normalized growth,[65],0.988
same,normalized growth,[66],1.12
same,normalized growth,[67],0.986
same,normalized growth,[68],0.99
same,normalized growth,[69],0.997
same,normalized growth,[70],1.01
same,normalized growth,[71],0.986
CCOC(=N)c1ccc(F)c(Cl)c1,normalized growth,"locus YAL013W, strain DEP1, stronger effect = lower value",1.01
same,normalized growth,"locus YBR229C, strain ROT2, stronger effect = lower value",0.995
same,normalized growth,[8],0.992
same,normalized growth,"locus YDL134C, strain PPH21, stronger effect = lower value",1.02
same,normalized growth,"locus YDR150W, strain NUM1, stronger effect = lower value",1.01
same,normalized growth,"locus YEL061C, strain CIN8, stronger effect = lower value",1.01
same,normalized growth,"locus YGR078C, strain PAC10, stronger effect = lower value",1.02
same,normalized growth,"locus YGR229C, strain SMI1, stronger effect = lower value",1.02
same,normalized growth,[26],1.02
same,normalized growth,"locus YHR087W, strain rtc3, stronger effect = lower value",0.995
same,normalized growth,"locus YJR043C, strain POL32, stronger effect = lower value",1.02
same,normalized growth,"locus YJR075W, strain HOC1, stronger effect = lower value",1.01
same,normalized growth,"locus YLR039C, strain RIC1, stronger effect = lower value",1.07
same,normalized growth,"locus YLR058C, strain SHM2 (second series), stronger effect = lower value",1.01
same,normalized growth,"locus YLR085C, strain ARP6, stronger effect = lower value",1.02
same,normalized growth,"locus YLR262C, strain YPT6, stronger effect = lower value",1.06
same,normalized growth,"locus YML094W, strain GIM5, stronger effect = lower value",0.981
same,normalized growth,"locus YMR219W, strain ESC1, stronger effect = lower value",1.02
same,normalized growth,"locus YMR263W, strain SAP30, stronger effect = lower value",1.06
same,normalized growth,"locus YMR307W, strain GAS1, stronger effect = lower value",1.07
same,normalized growth,"locus YNL153C, strain GIM3, stronger effect = lower value",0.999
same,normalized growth,"locus YNL298W, strain CLA4 (second series), stronger effect = lower value",1.06
same,normalized growth,"locus YNL322C, strain KRE1, stronger effect = lower value",1.01
same,normalized growth,"locus YNR030W, strain Alg12, stronger effect = lower value",1.01
same,normalized growth,"locus YOL006C, strain TOP1, stronger effect = lower value",1.06
same,normalized growth,"locus YPL055C, strain LGE1, stronger effect = lower value",1.02
same,normalized growth,"locus YPL241C, strain CIN2, stronger effect = lower value",0.923
same,normalized growth,"locus YPR135W, strain CTF4, stronger effect = lower value",1.05
